Compound activity (PubChem)
Mito fusion act = qHTS Assay for Small Molecule Inhibitors of Mitochondrial Division or Activators of Mitochondrial Fusion | Potency, µM (top dose mostly 46.1 µM), most hits filed as activators | AID 485298, 2010 | 0.23% of 320,000 active | S. cerevisiae fusion-defective mutant growth rescue, CellTiterGlo 48 h; also: nearly all actives have a fitted effect of over 45% in size
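Read-out: ATP-based luminescence (CellTiterGlo, 10 min ambient) reporting growth of fusion-defective ts yeast after 48 hours at 37C on glycerol/ethanol YPEG medium in the presence of compound.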
FUS yeast rescue = qHTS for Suppressors of FUS Proteinopathy: Primary screen using FUS-linked yeast assay; S. cerevisiae FUS-expressing, growth rescue, OD600, 24 h; Potency, µM (top dose mostly 76.6 µM), most hits filed as activators; 0.24% of 390,000 active; AID 1347120, 2019; also: nearly all actives have a fitted effect of over 55% in size
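Galactose (2%) drives FUS expression in yeast precultured in raffinose; seeding density OD 0.005. Test compounds incubated 24hr at 30C and 99% humidity before absorbance at 600 nm was measured.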
A-T KAP1 phos = qHTS Assay for Identifying a Potential Treatment of Ataxia-Telangiectasia; F2112 A-T fibroblasts, KAP-1 phosphorylation AlphaLISA; neocarzinostatin DNA damage 30 min before lysis; Potency, µM (titrated, usually from 57.5 µM), hits mostly activators; 0.19% of 320,000 active; AID 485349, 2010; also: nearly all actives have a fitted effect of over 45% in size
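ATM-like activity read as KAP-1 phosphorylation via AlphaLISA donor/acceptor antibody pairs after lysis and 6 hr at 25C. Cells were ATM-null patient fibroblasts (F2112, hTERT), dosed 60 min, then exposed to the DSB inducer NCS for 30 min.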
TDP43 rescue = qHTS of TDP-43 Inhibitors; TDP-43 expressing yeast growth rescue, BacTiter-Glo, 24 h; Potency, µM (highest dose often 46.1 µM), most hits filed as activators; 1.8% of 410,000 active; AID 652104, 2013; also: nearly all actives have a fitted effect of over 50% in size
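Yeast expressing TDP-43 (pregrown in raffinose, seeded at OD600=0.02 in galactose medium) exposed to compounds 24 hr at 30 deg C. Growth read by BacTiter-Glo luminescence; rescue of toxicity appears as increased signal.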
aSyn yeast inh = qHTS of alpha-syn Inhibitors. Yeast expressing alpha-synuclein, growth rescue, BacTiter-Glo, 24 h. AID 652106, 2013. 0.14% of 370,000 active. Potency, µM (highest dose often 46.1 µM), actives largely listed as activators; also: nearly all actives have a fitted effect of over 65% in size
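Galactose-induced alpha-syn yeast (OD600=0.02, raffinose-pregrown) + pinned cpd, 24 hr, 30 deg C; growth by BacTiter-Glo luminescence. Growth restoration scores as activation.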
Abeta rescue = qHTS for compounds that reverse cellular toxicity of Amyloid beta (A-beta) peptide in yeast: Primary Screen. Potency, µM (doses to about 46.1 µM), actives largely listed as activators. yeast expressing A-beta42, growth rescue, OD600, 48 h; response scale: 0% DMSO, 100% iron-clioquinol control. 0.063% of 410,000 active; also: nearly all actives have a fitted effect of over 55% in size
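Yeast growth medium received pinned compounds, then yeast cells expressing toxic A-beta were added; plates incubated at 30 C for 48 hr. Growth read as absorbance at 600 nm, normalized to DMSO and equimolar FeCl3 plus clioquinol controls.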
Of the large screens only hits and unclear results are named; the others gave an inactive call. Sampled rows, rich in hits. Any-hit rate of the full collection: about 2.4%. Calls follow the shape of the dose curve; as a rule, active = well fitted curve in the direction sought with a large enough effect; inconclusive = small, poorly fitted or top-dose-only effect, or another doubt; inactive = no such curve, though single readings can be large; an effect the other way counts as inactive or inconclusive.

COc1ccc(-c2csc(C(C)(O)c3cccc(F)c3)n2)cc1OC (stereo not drawn)	TDP43 rescue 35µM (no result: Mito fusion act, A-T KAP1 phos)
COc1ccc(NC(=O)Nc2ccc(OCc3ccccc3)cc2)cn1	none
COC(=O)CCCC1=CC2=CC(=O)C(C)(OC(=O)c3cccs3)C(=O)C2=CN1C1CCCCC1 (stereo not drawn)	A-T KAP1 phos 25µM
COc1ccc(S[C@]2(C(=O)N(C)C)CC(=O)N(c3ccccc3)[C@@H]2c2ccc(OC)cc2)cc1	none (no result: Mito fusion act, A-T KAP1 phos, TDP43 rescue, aSyn yeast inh, Abeta rescue)
CCCCCc1cc[n+](CC(=O)c2ccccc2)cc1	none (no result: Mito fusion act, FUS yeast rescue, A-T KAP1 phos, TDP43 rescue, Abeta rescue)
COc1cccc(/C=C/c2nc(C#N)c(N3CCCCC3)o2)c1	TDP43 rescue 15.8µM (no result: Mito fusion act, A-T KAP1 phos, aSyn yeast inh)
CC(C)[C@H](NC(=O)OC(C)(C)C)C(=O)N1CCC(Oc2cccnc2)CC1	none (no result: Mito fusion act, A-T KAP1 phos, TDP43 rescue, aSyn yeast inh, Abeta rescue)
CCOC(=O)CSc1nc2sc(C)c(C)c2c(=O)[nH]1	none
O=C(Oc1cccc(C(=S)N2CCOCC2)c1)c1ccc([N+](=O)[O-])cc1[N+](=O)[O-]	TDP43 rescue 11µM
O=c1c2ccccc2n(Cc2ccccc2)n1[C@@H](Cc1ccccc1)Cn1cc(-c2ccc(-c3ccccc3)cc2)nn1	none (no result: Mito fusion act, A-T KAP1 phos, TDP43 rescue, aSyn yeast inh, Abeta rescue)
Cc1ccc(Cl)cc1N1CCN(C(=O)c2noc(C)c2[N+](=O)[O-])CC1	Mito fusion act inconclusive, TDP43 rescue 12.6µM
CCn1c(SCc2c(F)cccc2F)nc2sc3c(c2c1=O)CCCC3	none (no result: Mito fusion act, A-T KAP1 phos, TDP43 rescue, aSyn yeast inh, Abeta rescue)
Cc1ccc(Cl)cc1N1CCN(C(=O)c2noc3c2CCCC3)CC1	TDP43 rescue 22.4µM (no result: Mito fusion act, A-T KAP1 phos, aSyn yeast inh)
Cc1cc2ncn(/N=C/c3ccc([N+](=O)[O-])s3)c2cc1C	TDP43 rescue 13µM (no result: FUS yeast rescue)
Cc1onc(C(=O)N2CCN(c3ccccc3)CC2)c1[N+](=O)[O-]	TDP43 rescue inconclusive
c1ccc2cc(Cn3ccc4ccc(-c5ccc6cc[nH]c6c5)cc43)ccc2c1	none (no result: Mito fusion act, A-T KAP1 phos, TDP43 rescue, aSyn yeast inh, Abeta rescue)
COc1cccc2cc(C(C)=O)oc12	TDP43 rescue inconclusive
COc1cc(-c2nc3n(n2)C(c2ccc(F)cc2)C(C(N)=O)=C(C)N3)cc(OC)c1OC (stereo not drawn)	none (no result: Mito fusion act, A-T KAP1 phos, aSyn yeast inh)
COc1ccc(-c2oc3cc(OC)c(O)c(OC)c3c(=O)c2OC)cc1O	TDP43 rescue 22µM
Cc1cccc(N2CCN(C(=O)c3noc4c3CCCCC4)CC2)c1C	TDP43 rescue 15.8µM (no result: Mito fusion act, A-T KAP1 phos, aSyn yeast inh)
O=[N+]([O-])c1ccccc1NCCNS(=O)(=O)c1ccc(Cl)cc1	TDP43 rescue 11µM (no result: FUS yeast rescue)
N/C(=N\OC(=O)c1ccc(Cl)c(Cl)c1)c1cccnc1	TDP43 rescue 6.3µM
COc1ccc(/C=N/NC(=S)N[C@H]2CC3CCC2C3)cc1 (stereo partly drawn)	Abeta rescue inconclusive
CC1=C(C(=O)N2CCOCC2)CC(CC(=O)NC2CC2)C(=O)N1Cc1ccc(C(C)(C)C)cc1 (stereo not drawn)	none (no result: Mito fusion act, A-T KAP1 phos)
O=C(NCc1ccccc1)c1cc(C2CCCN(C(=O)CCCc3ccccc3)C2)on1 (stereo not drawn)	TDP43 rescue 35µM (no result: Mito fusion act, A-T KAP1 phos)
N#Cc1cccc(-c2csc(C(O)(c3ccccc3)C(F)(F)F)n2)c1 (stereo not drawn)	Abeta rescue 13µM (no result: Mito fusion act, A-T KAP1 phos)
COc1cc(/C=N/NC(=S)NC2CC3CCC2C3)ccc1O (stereo not drawn)	TDP43 rescue 22µM, Abeta rescue 11µM
CCn1c(SCC(=O)Nc2ccc3c(c2)c2ccccc2n3CC)nnc1-c1ccco1	FUS yeast rescue 25µM
Cc1ccc(Cl)cc1NC(=O)Nc1cn(CC(C)C)c(=O)c2ccccc12	none (no result: Mito fusion act, A-T KAP1 phos, aSyn yeast inh)
CC(O)(c1cccc(F)c1)c1nc(-c2cccc(C(F)(F)F)c2)cs1 (stereo not drawn)	none (no result: Mito fusion act, A-T KAP1 phos)
CCN(C(=O)C1CCN(S(=O)(=O)c2cc(Br)cc3c2N(C(C)=O)CC3)CC1)c1cccc(C)c1	FUS yeast rescue inconclusive (no result: Mito fusion act, A-T KAP1 phos, aSyn yeast inh)
COc1ccc2c(c1C(=O)/C=C/c1ccccc1)OC(C)(C)C=C2	none (no result: Mito fusion act, A-T KAP1 phos, TDP43 rescue, aSyn yeast inh, Abeta rescue)
COc1cc(OC)c(NC(=O)C(C)n2nc(-c3ccc(C)c(C)c3)ccc2=O)cc1Cl (stereo not drawn)	FUS yeast rescue inconclusive, TDP43 rescue 13µM (no result: Mito fusion act, A-T KAP1 phos, aSyn yeast inh)
